Compounds with a hit are over-represented: about 8% of the library has one in this group of screens.
MCF10A rerep: A quantitative high throughput screen for small molecules that induce DNA re-replication in MCF 10a normal breast cells; MCF 10A DNA re-replication, Hoechst nuclear intensity, 48 h; Potency, µM (top dose mostly 46.1 µM), for inactives: at the top dose activity, positive = re-replication, usual class: activators; 2.9% of 350,000 active; AID 624296, 2012; note: % of control where 0% means no effect; nearly all actives have a fitted effect of over 50% in size
SW480 rereplic: A quantitative high throughput screen for small molecules that induce DNA re-replication in SW480 colon adenocarcinoma cells; 1.8% of 340,000 active; SW480 DNA re-replication, Hoechst DNA content imaging, 48 h; Potency, µM (doses to about 46.1 µM), without a hit: top-dose re-replication activation, actives largely listed as activators; note: % of control where 0% means no effect; nearly all actives have a fitted effect of over 55% in size
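Treated cells incubate 48 hr (37 C, 5% CO2), are stained 40 min with Hoechst, and nuclear fluorescence is enumerated; a rise in nuclei with high DNA signal marks re-replication.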
HT1080 IDH1KD tx: qHTS for induction of synthetic lethality in tumor cells producing 2HG: qHTS for the HT-1080-IDH1KD cell line | HT-1080 IDH1 knockdown viability, ATP luminescence, 48 h | Potency, µM (highest dose often 46.1 µM), inactives show top-dose activity, negative = toxicity, usual class: cytotoxic | 2% of 360,000 active;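 note: 0% = DMSO wells and -100% = cell-free medium wells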
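CellTiter-Glo luminescence after 48 h compound exposure at 37 degrees C of IDH1-knockdown HT-1080 cells in 5% FBS RPMI. %Activity scaled between DMSO wells and cell-free media wells, with curves fitted and assigned curve classes.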
KB-3-1 cytotox: qHTS assay for MDR1-selective chemotherapeutics: Primary screen using the parental adenocarcinoma cell KB-3-1 | KB-3-1 viability, CellTiter-Glo ATP luminescence, 72 h | Potency, µM (highest dose often 46.1 µM), hits mostly cytotoxic | 1.4% of 400,000 active | AID 1347075, 2019; note: % is set by controls: 0 for no effect and ±100 for the full control effect; nearly all actives have a fitted effect of over 60% in size
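Using CellTiter-Glo luminescence, growth of non-resistant KB-3-1 adenocarcinoma cells is assessed 72 h after pin-tool compound addition at 37 °C. Normalized responses across the concentration series yield fitted curves.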
HT1080NT lethal: qHTS for induction of synthetic lethality in tumor cells producing 2HG: qHTS for the HT-1080-NT fibrosarcoma cell line; HT-1080-NT fibrosarcoma viability, CellTiter-Glo ATP luminescence, 48 h; Potency, µM (highest dose often 46.1 µM), for the others: at the top dose activity, negative = less viability, usual class: cytotoxic; 1.6% of 360,000 active;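 note: NT is the 2HG producing partner of a matched IDH1 knockdown line; 0% = DMSO-treated cells and -100% = media-only wells without cells; nearly all actives have a fitted effect of over 55% in size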
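HT-1080-NT; 750 cells/well; 5% FBS RPMI; 48 h compound, 37 degrees C; CellTiter-Glo luminescence; curve fitting and curve-class assignment.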
KB-V1 MDR tox: qHTS assay for MDR1-selective chemotherapeutics: Primary screen using the drug-selected MDR subline cells KB-V1; 3.4% of 400,000 active; Potency, µM (titrated, usually from 46.1 µM), hits mostly cytotoxic; KB-V1 MDR cells viability, CellTiter-Glo, 72 h; note: % is set by controls: 0 for no effect and ±100 for the full control effect; nearly all actives have a fitted effect of over 60% in size
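Readout: CellTiter-Glo luminescence, 10 min after addition. Cells: KB-V1 MDR subline, 72 h at 37 degrees C with compound. Analysis: corrected, normalized data fitted to concentration-effect curves.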
Starred values were filed as active, the others as inactive; i = inactive; u = inconclusive; x = no result given; ! = a repeat was not active; [ ] = another dose, or the depositor's remark. Calls come from the whole dose curve; as a rule, active = well fitted curve in the direction sought with a large enough effect; inconclusive = small, poorly fitted or top-dose-only effect, or another doubt; inactive = no such curve, though single readings can be large; an effect the other way counts as inactive or inconclusive. Potency is the fitted concentration of half-maximal effect.

SMILES | MCF10A rerep | SW480 rereplic | HT1080 IDH1KD tx | KB-3-1 cytotox | HT1080NT lethal | KB-V1 MDR tox
COC(=O)c1ccc(CN2CCCC(C(=O)Nc3ccc(-c4ccn[nH]4)cc3)C2)cc1 (stereo unspecified) | 2.8% | 0.4% | -2.1% | x | 1.4% | x
O=C1c2cccc3c(N4CCCCC4)ccc(c23)C(=O)N1c1ccccn1 | -0.6% | -0.8% | 1.7% | i | -3.0% | i
CCN1CCN(C(=O)COCc2cc(-c3ccc4c(c3)OCO4)on2)CC1 | 5.0% | 0.8% | -7.4% | i | -0.6% | i
CCc1ccc(Cn2nnc3c(=O)[nH]c(C4CCCN(C(=O)c5cccc(Cl)c5)C4)nc32)cc1 (stereo unspecified) | x | x | x | i | x | i
Cc1ccc2c(c1)c1c3n2CCN(C(=O)Cn2c(-c4ccccc4)noc2=O)C3CCC1 (stereo unspecified) | -2.4% | 0.4% | -24.4% | i | -12.9% | 4.11µM*
COc1ccccc1Cn1c(CCCO)nc2ccccc21 | 5.1% | -3.1% | 0.3%[9.24 µM] | i | -6.1% | u
CCC1CCCCN1C(=S)NCc1ccccc1 (stereo unspecified) | 0.3% | -1.5% | 7.8% | i | 3.3% | i
Cc1[nH]c2ccccc2c1C(=O)C(=O)N1CCN(c2cccc(Cl)c2)CC1 | 20.6µM* | u | u | u | -6.9% | i
COc1cc(NCCCC(C)N)c2ncccc2c1 (stereo unspecified) | 17.4% | u | 20.6µM* | u | 20.6µM* | i
CCN1CCN(C(=S)Nc2ccc3nc(N4CCN(CC)CC4)cc(C)c3c2)CC1 | u | u | u | u | -21.5% | i
CCOc1ccc(-c2cc(C(=O)O)c3ccccc3n2)cc1 | 15.0% | 2.6% | 11.2µM* | i | u | i
Oc1c(Cl)cc(Cl)cc1CNc1ccc(Br)cn1 | 11.2µM* | 1.7% | u | i | u | i
N#CC1=C(N)Oc2cc(N)ccc2C1c1ccccc1F (stereo unspecified) | 18.4µM* | 18.4µM* | 16.4µM* | u | 14.6µM* | 7.31µM*
COc1ccc(-c2c(C)nc(N)nc2-c2ccc(OC)cc2O)cc1 | 2.6% | u | -12.2% | i | -4.8% | i
O=C(CSc1nc(-c2ccccc2)c(-c2ccccc2)o1)Nc1nncs1 | u | 5.1% | -15.1% | i | -22.8% | i
COc1ccc2c3c(cccc13)C(=O)N(O)C2=O | u | u | 20.6µM* | u | u | u
O=C(NCc1cccnc1)c1ccc(NC(=O)c2cccc([N+](=O)[O-])c2)cc1 | u | 5.6% | 3.66µM* | i | u | i
CCCCCCc1cc2cc(/C(N)=N/NC(=O)c3ccncc3)c(=O)oc2cc1O | 1.3µM* | 1.64µM* | -4.2% | i | -11.9% | i
COc1ccc(CCn2c(=N)c(C(=O)NCC3CCCO3)cc3c(=O)n4ccccc4nc32)cc1OC (stereo unspecified) | 2.7% | u | -4.3% | i | -19.3% | i
CC(C)Cc1ccc(C(C)C(N)=Nc2ccc(O)cc2)cc1 (stereo unspecified) | u | u | 20.6µM* | u | u | u
C=CCn1c(SCC(=O)Nc2ccccc2OC)nc(O)c(CC)c1=O | -21.1% | 0.1% | -3.3% | i | 7.4% | i
O=C(NCc1ccc2c(c1)OCO2)c1ccc(CS(=O)(=O)c2ccc(Br)cc2)o1 | 6.6% | 1.7% | -4.9% | i | -5.6% | i
C[C@]12c3[nH]c4cc(-c5ccco5)ccc4c3CCN1C(=O)[C@@H](CC(=O)NCCCn1ccnc1)C[C@@H]2C(=O)N1CCCCC1 | -20.9% | -0.1% | -7.4% | i | -2.8% | i
C#Cc1cccc(NC(=O)c2ccc(Cl)cc2Cl)c1 | 0.1% | -5.3% | -1.5% | i | -0.9% | i
Cc1ccc(C2NC(=O)c3ccccc3N2)c(C)c1 (stereo unspecified) | 6.51µM* | u | 18.4µM* | 3.66µM* | 7.31µM* | 5.8µM*
SMILES | MCF10A rerep | SW480 rereplic | HT1080 IDH1KD tx | KB-3-1 cytotox | HT1080NT lethal | KB-V1 MDR tox
COc1ccc(C(CC(=O)Nc2ccc(F)c(Cl)c2)N2Cc3ccccc3C2=O)cc1OC (stereo unspecified) | x | x | x | i | x | 18.4µM*
CC1(C)OC(=O)C2(Cc3cc(C(F)(F)F)ccc3N3CCCCC32)C(=O)O1 (stereo unspecified) | x | x | x | i | x | u
Cc1ccc2c(c1)-c1cc(C)nn1C(c1ccc3c(c1)OCO3)N2 (stereo unspecified) | 11.8% | 6.3% | -7.6% | i | -1.2% | i
CCCCNc1c(-c2ccc(-c3ccc(C(C)=O)cc3)c(OC)c2)nc2cnccn12 | 20.6µM* | 23.1µM* | u | i | u | i
CN(C(=O)CSc1nc2ccc(NC(=O)c3cccc(F)c3)cc2s1)c1ccccc1 | x | x | x | u | x | 9.2µM*
CC1=CC(C)(C)NC(=S)N1c1ccc2ccccc2c1 | 4.6% | 7.4% | 7.08µM*! | i | 5.62µM* | i
Cc1ccc(C)c(N2CCN(C(=O)c3ccc4nc(-c5ccco5)c(-c5ccco5)nc4c3)CC2)c1 | u | 18.4µM* | u | 18.4µM* | u | u
O=C(CSc1nc(-c2ccccc2)c(-c2ccccc2)o1)N1CCOCC1 | 16.4µM* | 2.1% | -18.6% | u | -16.5% | u
O=[N+]([O-])c1ccc2nc(C3CCCCC3)[nH]c2c1 | 1.4% | -6.3% | -12.7% | i | -1.8% | i
CCCCCCCCNc1ncnc2ccccc12 | 18.6% | u | u | 0.651µM* | u | 0.184µM*
O=C(O)c1ccc(N=Nc2c(O)[nH]c3ccccc23)cc1 | 6.2% | 23.1µM* | u | u | 5.8% | u
CC(C)CNS(=O)(=O)c1ccc(S(=O)(=O)NC2CCOC(C)(C)C2)cc1 (stereo unspecified) | -0.7% | 2.1% | 10.8% | i | 6.9% | i
Brc1ccc2nc(-c3ccco3)c(Cc3ccccc3)n2c1 | x | x | u | i | u | i
CCCCNC(=S)N(C)/N=C/c1ccc(OCC(=O)Nc2c(C)cc(C)cc2C)c(OC)c1 | 18.4µM* | 16.4µM* | u | i | -27.1% | i
COc1ccc2oc(C(=O)Nc3nccs3)c(C)c2c1 | 16.5% | -63.1% | -10.0% | i | 8.2% | i
CC(OC(=O)c1cc(O)c2ccccc2c1O)C(=O)Nc1ccc(C(N)=O)cc1 (stereo unspecified) | u | 14.0% | u | i | 16.4µM* | i
